From PubChem
Only some compounds are listed: those with a hit (about 4% of all), similar ones and a draw of the others.
TIM10 inh: growth inhibitors of TIM10 yeast strain. 330,000 compounds, 1.4% hits. S. cerevisiae TIM10 strain growth, BacTiter-Glo luminescence, 24 h. inhibition, % at 10 µM;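 active = inhibition of 40% or more at the single tested concentration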;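 note: wild-type TIM10 isogenic control strain grown at permissive 25 °C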
NALP1 inh: blocks the NALP1 inflammasome reconstituted in yeast | S. cerevisiae NALP1/ASC/caspase-1 growth, X-gal OD620, 72 h | inhibition, % at 10 µM | 280,000 compounds, 0.61% hits | AID 2071; in the data active = inhibition mostly above about 24%, no sharp cut-off; inactive = mostly below about 32%
tim23-1 inh: growth inhibitors of tim23-1 mutant yeast. S. cerevisiae tim23-1 growth, BacTiter-Glo luminescence, 24 h. inhibition, % at 20 µM. AID 463212. 330,000 compounds, 1.3% hits;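 active = growth inhibition of the mutant yeast at or above 50%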;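 note: temperature-sensitive mutant grown at 25 °C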
tim10-1 inh: tim10-1 yeast growth inhibition | S. cerevisiae tim10-1 ts strain growth, BacTiter-Glo, 24 h | inhibition, % at 20 µM | 330,000 compounds, 2.2% hits | AID 463190;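 active = inhibition of at least 40%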;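 note: mutant grown at 25 °C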
NALP3 yeast inh: inhibitors of NALP3 inflammasome in yeast; Yeast reconstituted NLRP3/ASC/caspase-1, beta-gal luminescence, 24 h; inhibition, % at 10 µM; 330,000 compounds, 0.39% hits; AID 2825;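 active = inhibition of 50% or more; inactive = inhibition below 50%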
Hits are given with their value; i = inactive; nt = no result given.

SMILES	TIM10 inh	NALP1 inh	tim23-1 inh	tim10-1 inh	NALP3 yeast inh
COc1cc(C)nc(NS(=O)(=O)c2ccccc2Cl)n1	i	39	i	i	i
CCn1c(Cc2ccccc2)nnc1SCC(=O)Nc1ccccc1F	i	33	i	i	i
Cc1ccc(-c2cc(NC(=O)c3ccccc3[N+](=O)[O-])n[nH]2)cc1	i	i	i	i	i
CCOC(=O)c1cc(CC)sc1N1C(=O)CC(Sc2ccccc2C(=O)O)C1=O (centres undefined)	i	i	i	i	i
N/C(CCS(=O)(=O)c1ccc(Cl)cc1)=N\OC(=O)c1ccc(Cl)cc1	i	nt	i	i	i
COc1ccccc1N1CCN(C(=O)CSc2nc(N)cc(=O)[nH]2)CC1	i	41	i	i	i
CC1CN(C(=O)c2cc3cc(F)ccc3[nH]2)CC(C)O1 (centres undefined)	i	i	i	i	i
S=C(NC1CC2CCC1C2)N1CCN(c2cccc(Cl)c2)CC1 (centres undefined)	i	i	i	i	i
O=C(Nc1cc2c3c(c1)CC(=O)N3CCC2)C1CC1	i	nt	i	i	i
CC(C)N(C(=O)CS(=O)(=O)c1ccc(Cl)c(Cl)c1)C(C)C	i	i	i	i	i
COC(CNC(=O)c1cccc2c1C(=O)N(Cc1cccnc1)C2)OC	i	41	i	i	i
CSc1ccc(/C=N/N2CCN(Cc3ccc(Cl)cc3)CC2)cc1	i	i	i	i	i
COc1ccc(C(=O)C(CCCCC(CN(C)C)C(=O)c2ccc(OC)cc2)CN(C)C)cc1 (centres undefined)	i	25	i	i	i
C=CCOC(=O)C1=C(C)Nc2[nH]c(=O)[nH]c(=O)c2C1c1ccccc1 (centres undefined)	i	29	i	i	i
COc1cccc(/C=C/C(=O)N2CCN(S(=O)(=O)c3ccccc3)CC2)c1OC	i	nt	i	i	i
COc1ccc(CNC(=O)C(=O)NCc2cccnc2)cc1	i	28	i	i	i
O=C(COC(=O)c1cc([N+](=O)[O-])ccc1N1CCOCC1)Nc1ccc(Cl)cc1	i	i	i	i	i
CC(=O)Nc1ccc(S(=O)(=O)N2CCN(Cc3cccs3)CC2)cc1	i	26	i	i	i
Cc1ccc2nc(N(CCCN(C)C)C(=O)c3ccc4c(c3)CCCC4)sc2c1	i	52	i	i	i
CC(C)(ONC(=O)Nc1ccccc1Cl)C(=O)O	i	30	i	i	i
CCCNC(=O)c1ccc2snnc2c1	i	i	i	i	i
CCN(CC)c1ccc(/C=N/NC(=S)NC)c(O)c1	i	i	i	i	i
O=C(O)CC/C(=N\NC(=O)c1ccncc1)c1ccccc1	i	i	i	i	i
C1CCC(C(CC2CCCCN2)C2CCCCC2)CC1 (centres undefined)	i	71	i	i	i
CCOC(=O)N1CCC(Nc2c(N3CCN(c4cccc(C(F)(F)F)c4)CC3)c(=O)c2=O)CC1	i	i	i	i	i
SMILES	TIM10 inh	NALP1 inh	tim23-1 inh	tim10-1 inh	NALP3 yeast inh
Cc1ccc(NC(NC(=O)c2ccccn2)C(Cl)(Cl)Cl)cc1 (centres undefined)	i	i	i	i	i
Cc1cc(C)c(C)c(OCC(=O)N2CCOCC2)c1	i	44	i	i	i
O=c1[nH]cc(F)c(=O)[nH]1	nt	116	nt	nt	nt
CN(C)CCN1C(=O)C(=O)/C(=C(/O)c2ccc(OCc3ccccc3)cc2)C1c1ccncc1 (centres undefined)	nt	35	nt	nt	nt
O=C(Nc1cccc(C(F)(F)F)c1)Oc1ccc(Cl)c2cccnc12	nt	48	nt	nt	nt
COc1ccc(C(c2c(C)[nH][nH]c2=O)c2c(C)[nH][nH]c2=O)cc1Br	i	i	i	i	i
O=C(O)/C(=C\c1cccc([N+](=O)[O-])c1)c1ccc(S(=O)(=O)N2CCCCC2)s1	i	23	i	i	i
CCOc1cc(CNCc2ccncc2)cc(Br)c1OCc1ccc(F)cc1	i	51	i	i	i
CCCc1nc2sc3ccccc3c(=O)c2c(=O)n1CCOC	i	i	i	i	i
c1ccc(N2CCN(c3cnc4ccccc4n3)CC2)cc1	i	39	i	i	i
C#CCOC(=O)c1ccc(-n2cncn2)nc1	i	42	i	i	i
CCN(CC)S(=O)(=O)c1cnccc1N1CCN(c2cccc(Cl)c2)CC1	i	54	i	i	i
Cc1nnc(N(C)C(=O)c2ccncc2)s1	i	i	i	i	i
CC1CC(C)CN(S(=O)(=O)c2cccc(C(=O)N3CCN(c4ccc(F)cc4)CC3)c2)C1 (centres undefined)	i	nt	i	i	i
Cc1c(C(=O)Nc2ccccc2F)cnn1-c1ccccc1	i	i	i	i	i
O=C1C=C(c2ccccc2)OC(c2ccccc2)O1 (centres undefined)	i	41	i	i	i
COc1cccc(C(=O)Nc2ccc(NC(C)=O)cc2)c1	i	i	i	i	i
CCOc1ccc(C(=O)C(CCC(CN(C)C)C(=O)c2ccc(OCC)cc2)CN(C)C)cc1 (centres undefined)	nt	48	nt	nt	nt
CCCC(C)c1nnc(NC(=O)COc2ccc3c(c2)OCO3)s1 (centres undefined)	i	i	i	i	i
O=C(CNc1ccccc1)N/N=C/c1ccc([N+](=O)[O-])o1	i	i	i	i	i
O=C1CCSc2ccc(Cl)cc2N1Cc1cccc(Cl)c1	i	i	i	i	i
CC(=O)O/N=C/c1c(N2CCOCC2)n(C)c2ccccc12	i	29	i	i	i
Cc1ccc2nc(N(CCCN(C)C)C(=O)CCc3ccccc3)sc2c1	nt	48	nt	nt	nt
Cn1cnc([N+](=O)[O-])c1S(=O)(=O)c1ccc(Cl)cc1	nt	80	nt	nt	nt
COc1ccc2c(C(=O)NCc3ccc4c(c3)OCO4)c(-c3ccc(S(C)(=O)=O)cc3)sc2c1	i	nt	i	i	i
SMILES	TIM10 inh	NALP1 inh	tim23-1 inh	tim10-1 inh	NALP3 yeast inh
COc1ccc2oc(C(=O)OCC(=O)Nc3cc(S(=O)(=O)N4CCOCC4)ccc3OC)c(C)c2c1	i	nt	i	i	i
Cc1cc(C)nc(/N=C(\N)Nc2ccc(OCCC(C)C)cc2)n1	i	33	i	i	i
COC(=O)C1CCN(Cc2ccc(OCCCN3CCN(c4ccc([N+](=O)[O-])cc4)CC3)cc2)CC1	i	26	i	i	i
CCn1ccnc1CN(C)Cc1nc(Cc2cccc(C(F)(F)F)c2)no1	i	i	i	i	i
COc1cc(C2SCC(=O)N2c2c(C)n(C)n(-c3ccccc3)c2=O)ccc1O (centres undefined)	i	38	i	i	i
Clc1ccccc1CSc1cc2c(nn1)-c1ccccc1CC2	i	i	i	i	i
CC1CCCC(NC(=O)COC(=O)Cc2ccc(Br)cc2)C1C (centres undefined)	i	18	i	i	i
O=C(O)c1ccccc1SC1CC(=O)N(c2ccccc2)C1=O (centres undefined)	i	57	i	i	i
CCOCCCNC(=O)/C(C#N)=C/c1ccc(-c2ccc(S(=O)(=O)N3CCOCC3)cc2)o1	i	i	i	i	i
COc1ccccc1CNC(=O)c1cccc2c1C(=O)N(Cc1cccnc1)C2	i	i	i	i	i
CCc1c(C)sc(NC(=S)N2CC(C)OC(C)C2)c1C(=O)OC (centres undefined)	i	i	i	i	i
Cc1cc(C)c(S(=O)(=O)NCc2ccncc2)c(C)c1	i	39	i	i	i
Cc1cc(-c2nnc(SCC(=O)Nc3ccccc3C(F)(F)F)o2)c(C)n1-c1ccccc1	i	44	i	i	i
